Measured values as given in the supplement of paper PMC10849652.
The full data set covers some 7,900 targets. This sample favours those with a hit. About 0.6% of all pairs of compound and target were hits. Values without a mark were called inactive.

What was measured:
Experiment in all cases: log2 fold change, soluble protein after heating vs DMSO (PISA); higher = thermal stabilisation; K562 cells, 10 uM, 30 min; active = over 0.2 and 3.5 SD of the protein, either way, in both replicates (recomputed)
IRAK-1-4 Inhibitor I = compound: C1COCCN1CCN2C3=CC=CC=C3N=C2NC(=O)C4=CC(=CC=C4)[N+](=O)[O-] [IRAK-1-4 Inhibitor I]
Procedure, shortened: (§1)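 K562 cells (2×10^6 cells/mL) were treated with 10 μM compound for 30 min, and aliquots were heated for 3 min over 48°C-58°C. Pooled aliquots were extracted in PBS with 0.5% NP-40 at 4°C, and the supernatant after 21,000xg for 90 min was measured by TMTpro 16plex LC-MS/MS with channel sums equalised. Reported thermal stability, relative to control samples and from duplicates, is a log2 fold change.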

ibrutinib = compound: C=CC(=O)N1CCC[C@@H](n2nc(-c3ccc(Oc4ccccc4)cc3)c3c(N)ncnc32)C1 [ibrutinib]
Procedure, shortened: as §1

[1] = compound: CC(=O)c1cnc2ccc(-c3cc(Cl)c(O)c(Cl)c3)nc2c1N[C@H]1CC[C@H](CN(C)C)CC1
Procedure, shortened: as §1

ralimetinib = compound: CC(C)(C)Cn1c(N)nc2ccc(-c3[nH]c(C(C)(C)C)nc3-c3ccc(F)cc3)nc21 [ralimetinib]
Procedure, shortened: as §1

[2] = compound: CC(C)(O)CC(=O)NCCn1ccc2ncnc(Nc3ccc(Oc4cccc(C(F)(F)F)c4)c(Cl)c3)c21
Procedure, shortened: as §1

[3] = compound: CC(C)C1=C2N=C(C=C(N2N=C1)NCC3=CC=CC=C3)NCCCCCCN
Procedure, shortened: as §1

[4] = compound: CC(C)C[C@@H](C=O)NC(=O)[C@H](CC(C)C)NC(=O)[C@H](CC(C)C)NC(=O)OCc1ccccc1
Procedure, shortened: as §1

pinometostat = compound: CC(C)N(C[C@H]1O[C@@H](n2cnc3c(N)ncnc32)[C@H](O)[C@@H]1O)[C@H]1C[C@@H](CCc2nc3cc(C(C)(C)C)ccc3[nH]2)C1 [pinometostat]
Procedure, shortened: as §1

[5] = compound: CC1=C(C2=C(C=C1)C(=O)C3=CC=CC=C3N2CCCN)C
Procedure, shortened: as §1

[6] = compound: CC1=C(C=C(C=C1)NC(=O)C2=CC(=CC=C2)C(C)(C)C#N)NC3=CC4=C(C=C3)N=CN(C4=O)C
Procedure, shortened: as §1

[7] = compound: CC1=C(C=C(C=C1)NC(=O)C2=CC(=CC=C2)N(C)C)NC(=O)C3=CC=C(C=C3)O
Procedure, shortened: as §1

[8] = compound: CC1=CC=C(C=C1)SC2=C3C=C(SC3=CN=C2)C(=O)N
Procedure, shortened: as §1

[9] = compound: CC1=NC(=CC=C1)C2=C(N=C(N2)C(C)(C)C)C3=CC4=NC=CN=C4C=C3
Procedure, shortened: as §1

Nexturastat A = compound: CCCCN(Cc1ccc(C(=O)NO)cc1)C(=O)Nc1ccccc1 [Nexturastat A]
Procedure, shortened: as §1

[10] = compound: CCCS(=O)(=O)Nc1ccc(F)c(C(=O)c2c[nH]c3ncc(Cl)cc23)c1F
Procedure, shortened: as §1

[11] = compound: CCCc1cc(C)[nH]c(=O)c1CNC(=O)c1cc(-c2ccnc(N3CCN(C)CC3)c2)cc2c1cnn2C(C)C
Procedure, shortened: as §1

givinostat = compound: CCN(CC)Cc1ccc2cc(COC(=O)Nc3ccc(C(=O)NO)cc3)ccc2c1 [givinostat]
Procedure, shortened: as §1

barasertib = compound: CCN(CCCOc1ccc2c(Nc3cc(CC(=O)Nc4cccc(F)c4)[nH]n3)ncnc2c1)CCOP(=O)(O)O [barasertib]
Procedure, shortened: as §1

[12] = compound: CC1=C(C(CC(=O)N1)C2=CC=C(C=C2)C(F)(F)F)C(=O)NC3=C(C=C4C(=C3)C=NN4)F
Procedure, shortened: as §1

vemurafenib = compound: CCCS(=O)(=O)Nc1ccc(F)c(C(=O)c2c[nH]c3ncc(-c4ccc(Cl)cc4)cc23)c1F [vemurafenib]
Procedure, shortened: as §1

UniProt Q9NUM4, sequence (Q9NUM4 whole entry, looked up): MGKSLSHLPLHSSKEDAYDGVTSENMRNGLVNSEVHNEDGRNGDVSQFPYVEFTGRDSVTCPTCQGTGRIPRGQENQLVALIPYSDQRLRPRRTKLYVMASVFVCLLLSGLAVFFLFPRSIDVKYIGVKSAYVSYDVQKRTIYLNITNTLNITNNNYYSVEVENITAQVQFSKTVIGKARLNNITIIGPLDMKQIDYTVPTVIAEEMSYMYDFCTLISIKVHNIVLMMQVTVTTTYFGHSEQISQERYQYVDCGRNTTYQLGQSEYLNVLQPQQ
UniProt Q7Z3V4, sequence (Q7Z3V4 whole entry, looked up): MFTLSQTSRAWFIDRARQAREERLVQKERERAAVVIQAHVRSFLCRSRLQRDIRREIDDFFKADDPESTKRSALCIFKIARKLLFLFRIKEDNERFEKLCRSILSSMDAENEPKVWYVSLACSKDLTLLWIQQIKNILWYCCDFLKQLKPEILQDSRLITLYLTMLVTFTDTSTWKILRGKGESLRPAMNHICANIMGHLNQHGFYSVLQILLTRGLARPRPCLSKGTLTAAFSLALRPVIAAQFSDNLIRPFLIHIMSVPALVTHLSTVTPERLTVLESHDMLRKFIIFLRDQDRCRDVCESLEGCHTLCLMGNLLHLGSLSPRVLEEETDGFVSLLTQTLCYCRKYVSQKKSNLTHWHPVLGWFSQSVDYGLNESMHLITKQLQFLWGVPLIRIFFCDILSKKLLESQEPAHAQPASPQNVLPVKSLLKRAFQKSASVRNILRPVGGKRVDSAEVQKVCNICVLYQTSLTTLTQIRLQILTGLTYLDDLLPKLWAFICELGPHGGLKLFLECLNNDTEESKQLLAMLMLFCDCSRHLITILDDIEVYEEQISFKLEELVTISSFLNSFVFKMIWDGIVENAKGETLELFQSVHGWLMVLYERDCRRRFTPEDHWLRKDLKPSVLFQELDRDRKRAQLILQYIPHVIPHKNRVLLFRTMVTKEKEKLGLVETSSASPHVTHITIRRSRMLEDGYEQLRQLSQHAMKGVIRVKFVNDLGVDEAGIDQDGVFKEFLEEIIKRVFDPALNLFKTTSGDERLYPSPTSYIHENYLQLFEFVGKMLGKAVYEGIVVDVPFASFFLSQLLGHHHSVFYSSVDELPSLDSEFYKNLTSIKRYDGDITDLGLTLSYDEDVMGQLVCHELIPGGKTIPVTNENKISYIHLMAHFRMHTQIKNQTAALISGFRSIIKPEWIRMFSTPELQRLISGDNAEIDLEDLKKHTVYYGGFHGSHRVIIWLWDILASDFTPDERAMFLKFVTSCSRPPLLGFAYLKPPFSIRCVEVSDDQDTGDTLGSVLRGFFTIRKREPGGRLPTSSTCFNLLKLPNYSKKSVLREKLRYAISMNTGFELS
UniProt Q5BJH2, sequence (Q5BJH2 whole entry, looked up): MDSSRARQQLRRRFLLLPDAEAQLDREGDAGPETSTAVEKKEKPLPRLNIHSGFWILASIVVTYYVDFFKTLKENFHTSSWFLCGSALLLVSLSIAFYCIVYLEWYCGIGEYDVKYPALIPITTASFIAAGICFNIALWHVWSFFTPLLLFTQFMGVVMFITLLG
UniProt Q01081, sequence (Q01081 whole entry, looked up): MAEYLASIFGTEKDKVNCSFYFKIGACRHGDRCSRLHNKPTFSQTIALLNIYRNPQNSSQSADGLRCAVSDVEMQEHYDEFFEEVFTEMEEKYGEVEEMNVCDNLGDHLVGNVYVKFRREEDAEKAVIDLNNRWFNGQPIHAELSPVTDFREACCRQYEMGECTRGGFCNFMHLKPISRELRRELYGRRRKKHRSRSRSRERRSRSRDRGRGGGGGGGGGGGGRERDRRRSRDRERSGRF
UniProt P49815, sequence (P49815 whole entry, looked up): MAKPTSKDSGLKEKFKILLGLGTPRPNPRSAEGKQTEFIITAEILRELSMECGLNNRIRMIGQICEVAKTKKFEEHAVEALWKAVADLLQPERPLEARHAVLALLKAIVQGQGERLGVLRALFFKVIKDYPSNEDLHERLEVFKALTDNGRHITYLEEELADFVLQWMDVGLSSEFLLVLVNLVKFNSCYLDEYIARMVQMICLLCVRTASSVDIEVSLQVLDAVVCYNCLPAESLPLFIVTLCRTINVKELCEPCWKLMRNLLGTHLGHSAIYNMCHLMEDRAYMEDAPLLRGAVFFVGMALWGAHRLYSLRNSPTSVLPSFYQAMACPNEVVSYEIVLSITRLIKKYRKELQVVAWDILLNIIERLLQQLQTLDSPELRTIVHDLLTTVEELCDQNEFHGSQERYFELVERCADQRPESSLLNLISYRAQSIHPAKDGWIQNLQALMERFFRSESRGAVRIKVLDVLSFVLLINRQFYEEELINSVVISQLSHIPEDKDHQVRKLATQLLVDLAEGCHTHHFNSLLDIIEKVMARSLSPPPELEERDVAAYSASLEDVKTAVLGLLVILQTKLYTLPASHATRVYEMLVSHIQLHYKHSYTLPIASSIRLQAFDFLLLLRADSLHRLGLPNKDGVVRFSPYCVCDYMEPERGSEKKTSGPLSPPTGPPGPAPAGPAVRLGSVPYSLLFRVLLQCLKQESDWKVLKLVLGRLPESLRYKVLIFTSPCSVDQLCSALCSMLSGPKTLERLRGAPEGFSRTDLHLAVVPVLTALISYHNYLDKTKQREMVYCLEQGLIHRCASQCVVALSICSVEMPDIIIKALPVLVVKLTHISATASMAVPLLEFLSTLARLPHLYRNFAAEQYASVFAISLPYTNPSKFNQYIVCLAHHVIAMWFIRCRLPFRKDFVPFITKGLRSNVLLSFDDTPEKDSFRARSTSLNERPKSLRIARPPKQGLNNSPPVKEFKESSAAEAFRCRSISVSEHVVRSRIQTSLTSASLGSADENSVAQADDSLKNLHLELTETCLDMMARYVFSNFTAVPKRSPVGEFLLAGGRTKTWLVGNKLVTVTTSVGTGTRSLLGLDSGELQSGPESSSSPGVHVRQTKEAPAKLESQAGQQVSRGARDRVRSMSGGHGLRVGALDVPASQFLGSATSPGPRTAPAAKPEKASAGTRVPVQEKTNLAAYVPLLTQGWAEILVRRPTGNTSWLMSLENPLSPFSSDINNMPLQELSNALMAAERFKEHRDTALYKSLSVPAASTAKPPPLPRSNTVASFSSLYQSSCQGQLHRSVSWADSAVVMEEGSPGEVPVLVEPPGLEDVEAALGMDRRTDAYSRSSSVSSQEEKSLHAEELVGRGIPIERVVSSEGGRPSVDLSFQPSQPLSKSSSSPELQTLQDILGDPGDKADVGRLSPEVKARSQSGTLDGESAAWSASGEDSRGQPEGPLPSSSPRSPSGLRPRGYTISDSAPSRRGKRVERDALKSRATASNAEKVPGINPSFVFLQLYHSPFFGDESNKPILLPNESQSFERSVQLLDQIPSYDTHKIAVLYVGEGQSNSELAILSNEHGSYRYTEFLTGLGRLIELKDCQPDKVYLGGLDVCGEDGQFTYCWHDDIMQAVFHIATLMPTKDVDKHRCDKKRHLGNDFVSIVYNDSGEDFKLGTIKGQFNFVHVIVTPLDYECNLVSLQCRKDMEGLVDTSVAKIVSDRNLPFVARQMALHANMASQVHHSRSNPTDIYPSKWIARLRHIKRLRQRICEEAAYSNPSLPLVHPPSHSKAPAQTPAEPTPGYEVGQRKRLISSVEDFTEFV
UniProt Q9H3M7, sequence (Q9H3M7 whole entry, looked up): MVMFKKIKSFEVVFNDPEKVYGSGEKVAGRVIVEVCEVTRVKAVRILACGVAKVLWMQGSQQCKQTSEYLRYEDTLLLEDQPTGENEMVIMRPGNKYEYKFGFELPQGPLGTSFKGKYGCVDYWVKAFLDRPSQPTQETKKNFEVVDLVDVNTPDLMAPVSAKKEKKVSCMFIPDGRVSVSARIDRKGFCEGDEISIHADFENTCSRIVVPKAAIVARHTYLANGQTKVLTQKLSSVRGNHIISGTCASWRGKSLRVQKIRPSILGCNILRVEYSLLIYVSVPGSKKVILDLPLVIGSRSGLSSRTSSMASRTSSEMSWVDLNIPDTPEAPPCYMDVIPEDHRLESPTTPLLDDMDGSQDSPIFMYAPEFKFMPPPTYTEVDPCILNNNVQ
UniProt Q9BUB7, sequence (Q9BUB7 whole entry, looked up): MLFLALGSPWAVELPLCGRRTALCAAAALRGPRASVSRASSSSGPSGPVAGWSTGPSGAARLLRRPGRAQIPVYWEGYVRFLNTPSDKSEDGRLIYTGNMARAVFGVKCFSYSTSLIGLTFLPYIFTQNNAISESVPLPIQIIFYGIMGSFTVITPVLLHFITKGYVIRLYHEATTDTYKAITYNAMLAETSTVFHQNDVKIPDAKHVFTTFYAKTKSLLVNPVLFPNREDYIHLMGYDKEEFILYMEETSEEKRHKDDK
UniProt Q9UBK9, sequence (Q9UBK9 whole entry, looked up): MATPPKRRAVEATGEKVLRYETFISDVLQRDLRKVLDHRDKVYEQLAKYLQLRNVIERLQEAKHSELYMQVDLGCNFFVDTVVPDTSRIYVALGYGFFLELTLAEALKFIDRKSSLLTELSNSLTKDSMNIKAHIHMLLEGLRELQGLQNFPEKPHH
UniProt Q96DX7, sequence (Q96DX7 whole entry, looked up): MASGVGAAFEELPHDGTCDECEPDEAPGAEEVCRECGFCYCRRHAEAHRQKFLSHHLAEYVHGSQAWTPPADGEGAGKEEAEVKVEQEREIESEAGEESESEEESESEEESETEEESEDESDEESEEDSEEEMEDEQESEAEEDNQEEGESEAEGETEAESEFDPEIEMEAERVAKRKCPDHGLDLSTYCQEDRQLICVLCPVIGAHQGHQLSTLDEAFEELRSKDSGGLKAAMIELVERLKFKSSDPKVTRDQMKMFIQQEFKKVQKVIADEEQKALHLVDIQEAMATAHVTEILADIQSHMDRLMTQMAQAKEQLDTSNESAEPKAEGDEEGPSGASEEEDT

Target | log2 fold change (IRAK-1-4 Inhibitor I) | log2 fold change (ibrutinib) | log2 fold change [1] | log2 fold change (ralimetinib) | log2 fold change [2] | log2 fold change [3] | log2 fold change [4] | log2 fold change (pinometostat) | log2 fold change [5] | log2 fold change [6] | log2 fold change [7] | log2 fold change [8] | log2 fold change [9] | log2 fold change (Nexturastat A) | log2 fold change [10] | log2 fold change [11] | log2 fold change (givinostat) | log2 fold change (barasertib) | log2 fold change [12] | log2 fold change (vemurafenib)
TSC2 (UniProt P49815) | -0.045 | 0.028 | 0.05 | 0.091 | -0.001 | 0.103 | 0.056 | 0.085 | 0.105 | -0.09 | 0.004 | -0.076 | -0.139 | 0.173 | 0.098 | -0.036 | -0.043 | -0.015 |  | 
UBE3B (UniProt Q7Z3V4) | -0.182 | -0.019 | -0.068 | -0.296 | -0.154 |  | 0.001 | 0.239 | -0.188 | 0.142 | 0.086 | -0.03 | 0.007 | 0.014 | -0.099 |  |  | -0.057 | -0.102 | 
WDR11 (UniProt Q9BZH6) | 0.009 | -0.112 | -0.01 | -0.068 | -0.018 | -0.056 | -0.047 | 0 | 0.065 | -0.004 | 0.057 | -0.008 | -0.016 | -0.097 | -0.084 | -0.105 | 0.035 | 0.034 | 0.069 | -0.089
TMEM128 (UniProt Q5BJH2) | -0.046 | -0.025 | 0.45 (active) | -0.036 | -0.051 | 0.028 | 0.108 | 0.122 | 0 | -0.023 | -0.006 | -0.005 | -0.054 | 0.021 | 0.052 |  | 0.249 | -0.004 | 0.001 | -0.279
TMEM184C (UniProt Q9NVA4) | 0.105 | -0.037 | 0.042 | -0.033 | 0.088 |  | 0.042 | -0.021 | -0.005 | -0.07 | 0.028 |  | 0.028 | -0.02 |  | -0.028 |  | 0.055 | 0.081 | 0.024
UBA52 (UniProt P62987) | -0.098 | 0.091 | 0.21 | 0.139 | 0.107 | 0.044 | 0.147 | 0.358 | -0.532 | -0.046 | 0.024 | -0.107 | -0.16 | 0.281 | -0.165 | 0.205 | -0.06 | 0.044 |  | -0.212
VARS2, A0A0G2JL52 | 0.012 | 0.014 | -0.03 | 0.064 | -0.074 | -0.177 | 0.025 | -0.014 | 0.082 | -0.003 | 0.005 | -0.025 | 0.012 | 0.005 | 0.047 | -0.018 | -0.015 | 0.052 | 0.003 | 0.03
TXNIP (UniProt Q9H3M7) | 0.05 | 0.016 | -0.053 | 0.13 | 0.072 | -0.371 | 0.128 | -0.083 | -0.42 (active) | -0.04 | 0.003 | -0.115 | 0.034 | 0.177 | -0.079 | 0.001 | -0.06 | 0.033 | -0.097 | -0.005
WARS1 (UniProt G3V277) | -0.005 | -0.064 | -0.184 |  |  | -0.009 |  | 0.114 | 0.087 | 0.02 |  |  | -0.043 |  |  | -0.338 | 0.141 | 0.073 | 0.091 | -0.587 (active)
WDR18 (UniProt Q9BV38) | -0.005 | -0.03 | -0.007 | 0.064 | 0.025 | 0.008 | -0.102 | 0.028 | -0.962 (active) | -0.042 | 0.08 | 0.016 | 0.014 | -0.035 | -0.003 | 0.004 | -0.025 | 0.013 | 0.011 | 0.04
TMEM70 (UniProt Q9BUB7) | 0.07 | 0.068 | -0.034 | -0.044 | -0.095 | 0.13 | 0.028 | 0.019 | 0.086 | 0.006 | 0.051 | 0.051 | 0.005 | -0.012 | 0.029 | -0.053 | -0.164 | 0.047 | -0.034 | -0.011
TRIM44 (UniProt Q96DX7) | 0.031 | 0.018 | 0.067 | -0.094 |  | -0.06 | 0.061 | -0.01 | -0.327 (active) | 0.059 | -0.055 | 0.06 | 0.015 |  | 0.042 | 0 | -0.026 | -0.035 | -0.007 | -0.005
TMEM106B (UniProt Q9NUM4) | 0.056 | 0.029 | 0.043 |  | 0.043 | -0.092 |  | 0.085 | -0.027 | -0.029 |  | 0.161 | 0.019 | -0.11 | -0.081 | -0.023 | 0.052 | -0.039 | 0.026 | -0.163
UXT isoform 2 (UniProt Q9UBK9) | 0.103 | -0.033 | -0.019 | -0.031 | -0.005 | 0.316 | 0.082 | -0.141 | 0.194 | 0.008 | 0.003 | 0.039 | -0.074 | 0.904 (active) | -0.013 | 0.041 | 0.211 | 0.022 | -0.016 | -0.023
VWA3B isoform 6 (UniProt Q502W6) | 0.043 | -0.069 | 0.013 | -0.031 | 0 | -0.407 | -0.256 | 0.079 | 0.089 |  | 0.104 | 0.072 | 0 | -0.292 | 0.008 | -0.169 | 0.011 | 0.057 | 0.257 | -0.1
U2AF1 isoform 2 (UniProt Q01081) | -0.133 | 0.073 | -0.519 (active) | 0 | 0.042 | -0.083 | 0.022 | -0.04 | 0.169 | -0.011 | -0.078 | -0.01 | 0.091 | 0.011 | 0.071 | -0.009 | 0.022 | 0.009 | -0.062 | 0.074
USO1 isoform 2 (UniProt O60763) | 0.05 | -0.025 | 0.066 | 0.004 | -0.061 | -0.108 | -0.01 | 0.008 | -0.005 | 0.009 | -0.013 | 0.02 | 0.038 | -0.029 | 0.062 | -0.018 | 0 | 0.031 | -0.011 | 0.063
